Source: ChEMBL document CHEMBL1157539, “Thousands of chemical starting points for antimalarial lead identification” (Nature, 2010)

Columns and labels:
Format in all cases: functional
[1] = test system: Plasmodium falciparum; experiment: GSK_TCMDC: Inhibition of Plasmodium falciparum 3D7 in whole red blood cells, using parasite LDH activity as an index of growth. Test compounds present at 2uM
[2] = test system: Plasmodium falciparum; experiment: GSK_TCMDC: Inhibition of Plasmodium falciparum Dd2 in whole red blood cells, using parasite LDH activity as an index of growth. Test compounds present at 2uM
[3] = test system: HepG2; experiment: GSK_TCMDC: Percent inhibition of human HepG2 cell line. Test compounds present at 10uM.

SMILES | Inhibition [1] [%] | Inhibition [2] [%] | Inhibition [3] [%]
COc1ccc(Nc2ncc(C#N)c(Nc3ccccc3C(N)=O)n2)cc1N1CCN(C)CC1.Cl | 93 | 97 | 56
COc1ccc2c(NN=Cc3ccccc3F)ccnc2c1 | 98 | 99 | 15
Cl.O=C(CCc1ccccc1)N[C@H](Cc1c[nH]c2ccccc12)C(=O)N1CCC(NCc2ccc3c(c2)Cc2ccccc2-3)CC1 | 92 | 8 | 53
COc1cccc(C(=O)Nc2ccc(Oc3ccc(Cl)cc3)cc2)c1 | 92 | 0 | 33
COc1ccc(NC(=O)c2ccc3[nH]c(-c4ccc(Cl)cc4)cc3c2)cc1OCCN(C)C | 100 | 78 | 32
CCCCNc1ccc(C(=O)NC2CCN(C[C@H](O)c3ccnc4ccc(OC)cc34)CC2)cc1 | 90 | 64 | 12
Oc1cc2c(cc1CN1CCN(Cc3ccc(Cl)s3)CC1)CCC2 | 98 | 76 | 7
COc1ccc(-c2c(-c3ccc(OCc4ccccc4)cc3O)n[nH]c2C(F)(F)F)cc1 | 93 | 57 | 49
Cc1cc(Oc2cc(NC(=O)c3sc4ncn(Cc5ccccc5F)c(=O)c4c3C)cc([N+](=O)[O-])c2)ccc1Cl | 94 | 24 | 2
O=C(Nc1ccc(OC2CCN(Cc3ccsc3)C2)c(Cl)c1)c1cccs1.O=C(O)C(F)(F)F (stereo unspecified) | 91 | 87 | 0
CC(C)C[C@H](NC(=O)c1cc2ccccc2s1)C(=O)N[C@H]1CCN(Cc2ccc(OC[C@@H]3CCCN3C)c3ccccc23)C1.O=C(O)C(F)(F)F | 100 | 93 | 69
COc1ccc(NC(=O)NCC2CCCN(CCCCCNC(=O)/C=C/c3ccc(Cl)c(Cl)c3)C2)c(OC)c1 (stereo unspecified) | 95 | 0 | 8
CC(C)c1ccc(N(CC(=O)N/N=C/c2ccc(C(F)(F)F)cc2)S(=O)(=O)c2ccc(C(F)(F)F)cc2)cc1 | 91 | 44 | 2
CN(C)Cc1ccc(-c2cccc(NC(=O)c3cccc(Cl)c3)c2)cc1.O=C(O)C(F)(F)F | 96 | 12 | 18
CC(C)(C)c1ccc(CNC(=O)c2cc(CNC3CCC(N)CC3)ccc2O)cc1 (stereo unspecified) | 94 | 1 | 1
COc1ccc(CNc2nccc3ccc(-c4ccc(N)nc4)cc23)cc1.O=C(O)C(F)(F)F | 93 | 49 | 7
CN(Cc1cccc(C#N)c1)C1CCN(c2cc(NC(=O)c3cccc(F)c3)ccn2)CC1.O=C(O)C(F)(F)F | 98 | 15 | 0
O=C(O)C(F)(F)F.O=c1cc(N2CCCNCC2)c(Cl)nn1Cc1ccc(NS(=O)(=O)c2ccc(Oc3ccccc3)cc2)cc1 | 98 | 0 | 0
FC(F)(F)c1ccc2[nH]c(-c3ccc(-c4ccc(CNCCN5CCNCC5)cc4)s3)nc2c1.O=C(O)C(F)(F)F | 94 | 79 | 17

SMILES | Inhibition [1] [%] | Inhibition [2] [%] | Inhibition [3] [%]
O=C(NCC1CCN(Cc2cccc(C(F)(F)F)c2)C1)c1cc(-c2cccc(Cl)c2)cs1.O=C(O)C(F)(F)F (stereo unspecified) | 93 | 14 | 15
C=CCN1CCC(N(Cc2cccc(Oc3ccccc3)c2)C(=O)C(c2ccccc2)c2ccccc2)CC1 | 87 | 79 | 7
O=C(Nc1cccc(CN2CCCN(Cc3ccc(O)cc3)CC2)c1)c1cccc(C(F)(F)F)c1.O=C(O)C(F)(F)F | 100 | 71 | 9
CNCCNCc1ccc(-c2ccc(-c3nc4cc(C(F)(F)F)ccc4[nH]3)cc2)cc1.O=C(O)C(F)(F)F | 99 | 92 | 28
COc1ccccc1CCNc1nc(C)cc(N[C@@H](Cc2ccccc2)C(=O)NCCCOC(C)C)n1.O=C(O)C(F)(F)F | 99 | 32 | 10
Clc1cc(Nc2ncnc3sc(C#Cc4ncc[nH]4)cc23)ccc1OCc1ccccn1 | 100 | 6 | 10
CN1CCC(N(Cc2ccc(-c3ccc(C(F)(F)F)cc3)nc2)C(=O)Cn2c(CCc3cccc(F)c3F)cc(=O)c3ccccc32)CC1.O=C(O)C(O)C(O)C(=O)O | 91 | 85 | 60
N#Cc1ccc(NC(=O)N2CCCN(CCCCCNC(=O)/C=C/c3ccc(Cl)c(Cl)c3)CC2)cc1 | 100 | 4 | 32
CC1(C)NC(N)=NC(=N)N1OCc1cc(Cl)c(Cl)cc1CON1C(=N)N=C(N)NC1(C)C | 98 | 100 | 36
CC(C)CCNc1nc(NCc2ccccc2)c2cc(O)ccc2n1 | 100 | 92 | 25
CC(CCc1ccc(OCc2ccccc2)cc1)NCC(O)c1ccccc1 (stereo unspecified) | 86 | 72 | 9
CCc1nc2nc(C)cc(Nc3cc(C)cc(C)c3)n2n1 | 96 | 96 | 21
COc1ccc2nc(N(CCCn3ccnc3)C(=O)C=Cc3cccs3)sc2c1.Cl | 92 | 26 | 8
Cc1cc(NCCC(=O)Nc2ccccc2)nc(NCCc2ccc(F)cc2)n1.O=C(O)C(F)(F)F | 100 | 43 | 26
O=C(Nc1cccc(-c2csc(-c3ccccc3)n2)c1)c1cccs1 | 89 | 71 | 0
O=C(O)C(F)(F)F.Oc1ccc(CCNc2nc(NCc3ccccc3-c3ccc(C(F)(F)F)cc3)nc(NC3CCNCC3)n2)cc1 | 97 | 2 | 12
O=C(NCCCNc1ccnc2cc(Cl)ccc12)c1ccccc1F | 100 | 97 | 18
Cl.O=C(O)CNCC(O)c1ccccc1 (stereo unspecified) | 96 | 0 | 7
CSc1ccc(C=CC(=O)NC(=O)c2ccccc2O)cc1 | 97 | 96 | 2

SMILES | Inhibition [1] [%] | Inhibition [2] [%] | Inhibition [3] [%]
COc1ccc(C(=O)NC(Nc2ccc([N+](=O)[O-])cc2)C(Cl)(Cl)Cl)cc1 (stereo unspecified) | 95 | 83 | 15
Cc1cccc2nc(-c3cccc(-c4ccc(NC(=O)CCc5c[nH]cn5)cc4)c3)[nH]c12 | 100 | 92 | 3
COc1ccc(CN2CCN(Cc3cc(Cl)ccc3O)CC2CCO)c(C)c1C (stereo unspecified) | 94 | 76 | 1
CC[C@H]1CN(C/C=C/c2ccc(OC)cc2)CC[C@H]1CCCc1ccnc2ccc(O)cc12 | 99 | 72 | 24
NC(=O)c1cccc(CNCc2ccc(-c3cccc(-c4nc5ccccc5[nH]4)c3)cc2)c1.O=C(O)C(F)(F)F | 100 | 94 | 29
COc1cc2nc(N3CCN(C(=O)c4ccc(N(C(=O)OC(C)(C)C)C(=O)OC(C)(C)C)cc4)CC3)nc(N)c2cc1OC | 96 | 19 | 12
CNC(=N)c1ccc(NC(=O)c2ccc(C(=O)Nc3ccc(C(=N)NC)cc3)cc2)cc1.Cl | 96 | 91 | 6
CCCCCCCNCc1c(O)ccc2c(CNCCCCCCC)c(O)ccc12.Cl | 100 | 99 | 29
Cc1cc(=O)c(-c2ccc(Oc3ccc(C(F)(F)F)cc3)cc2)c(C)n1O | 94 | 78 | 18
Cc1nc(C)c(-c2ccc(-c3ccc(F)cc3)cc2)c(O)c1Br | 94 | 52 | 12
O=C(N[C@H]1CCN(CCc2ccc(O[C@H]3CCNC3)cc2)C1)c1ccc(Cl)c(Cl)c1.O=C(O)C(F)(F)F | 96 | 5 | 18
COc1ccc(Nc2ncc3c(-c4cccc(NC(=O)CC(C)C)c4)c[nH]c3n2)cc1OC | 100 | 71 | 37
COc1ccc(CN(C)Cc2ccc(NC(=O)c3cccc4c(=O)c5cccc(C)c5[nH]c34)cc2)cc1OC | 92 | 22 | 7
CCN(CC)/C(=N\C(=N)NCCCCCCNC(=N)/N=C(\Nc1ccc(Cl)cc1)N(CC)CC)Nc1ccc(Cl)cc1 | 97 | 96 | 1
c1ccc(-c2n[nH]cc2Nc2ccnc3ccccc23)nc1 | 100 | 98 | 36
Cl.Nc1nc(N)c2c(ccc3c2ccn3CCCC2CCCNC2)n1 (stereo unspecified) | 98 | 55 | 67
CCN1CCN(CC(O)CNC(=O)Nc2ccc(Cl)cc2)CC1.O=C(O)C(F)(F)F (stereo unspecified) | 100 | 99 | 29
COc1ccccc1CCNc1ncnc2c1[nH]c1ccc(F)cc12 | 95 | 68 | 49
CN1CCC(Oc2ccc(CN3CC[C@H](NC(=O)c4ccc(Cl)c(Cl)c4)C3)cc2Cl)C1.O=C(O)C(F)(F)F (stereo partly specified) | 100 | 78 | 68
